Assay in all cases: yeast three-hybrid, YBZ-1, SC-Leu-His + 0.5 mM 3-AT, 4 days
Settings in all cases: tags: N-Gal4 AD-HA kept; label: inside an RPR1-promoter hybrid RNA with tandem MS2 sites; ssRNA

One experiment concerns the target PUM1 PUF domain R1-RRA (Homo sapiens, UniProt Q14671 828-1176, S863R;Q867A). An outline of the steps: (§1)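 The interaction score is the log change in how often each variant appears, from input to selection. Frequencies came from PCR-amplified, Illumina-sequenced repeat regions of Pumilio-1 PUF domain libraries grown in strain YBZ-1 (LexA–MS2 coat fusion, HIS3 reporter) alongside matching RNA elements. Input plates were SC-Leu and selection plates were SC-Leu-His + 0.5 mM 3-AT, each for four days, and the log2 calculation used a pseudocount of 1 where a variant was absent.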

A further experiment deals with PUM1 PUF domain R1-RLM (Homo sapiens, UniProt Q14671 828-1176, S863R;R864L;Q867M). An outline of the steps:
as §1

The target of the next experiment is PUM1 PUF domain R5-RMG (Homo sapiens, UniProt Q14671 828-1176, C1007R;R1008M;Q1011G). The method, boiled down:
as §1

In a further experiment the target is PUM1 PUF domain R8-HWV (Homo sapiens, UniProt Q14671 828-1176, N1122H;Y1123W;Q1126V). An outline of the steps: as §1
The target of a further experiment is PUM1 PUF domain R3-EFT (Homo sapiens, UniProt Q14671 828-1176, C935E;R936F;Q939T). The method, boiled down: as §1
For another experiment, the target named is PUM1 PUF domain R4-EPS (Homo sapiens, UniProt Q14671 828-1176, N971E;H972P;Q975S). An outline of the steps:
as §1

The next experiment concerns the target PUM1 PUF domain R4-GHF (Homo sapiens, UniProt Q14671 828-1176, N971G;Q975F). An outline of the steps:
as §1

The target of a further experiment is PUM1 PUF domain R4-ANS (Homo sapiens, UniProt Q14671 828-1176, N971A;H972N;Q975S). The method, boiled down: as §1
A further experiment concerns the target PUM1 PUF domain R4-GCC (Homo sapiens, UniProt Q14671 828-1176, N971G;H972C;Q975C). The method, boiled down: as §1
In a further experiment the target is PUM1 PUF domain R4-CNA (Homo sapiens, UniProt Q14671 828-1176, N971C;H972N;Q975A). The method, boiled down:
as §1

Regarding “GGCUAGAACUAGUGGAUCCCCCGGCGCCCGGCGGCUCGAGCCCGGGUAAGUGUAAAUUGUCUGCAUGCCGCCGGGCGCCAUGCCUGCAGGUCGACUCUAGAAAACAUG”, the binding signal in the experiment with PUM1 PUF domain R1-RRA was 1.49 log2 enrichment (interaction score); with PUM1 PUF domain R1-RLM, 3.95 log2 enrichment (interaction score).
Regarding “GGCUAGAACUAGUGGAUCCCCCGGCGCCCGGCGGCUCGAGCCCGGGUAAGUGUCAAUAGUCUGCAUGCCGCCGGGCGCCAUGCCUGCAGGUCGACUCUAGAAAACAUG”, the binding signal with PUM1 PUF domain R5-RMG was 2.42 log2 enrichment (interaction score).
Regarding “GGCUAGAACUAGUGGAUCCCCCGGCGCCCGGCGGCUCGAGCCCGGGUAAGUGUAAAUCGUCUGCAUGCCGCCGGGCGCCAUGCCUGCAGGUCGACUCUAGAAAACAUG”, the binding signal is 2.68 log2 enrichment (interaction score) in the experiment with PUM1 PUF domain R1-RRA and 3.34 log2 enrichment (interaction score) with PUM1 PUF domain R1-RLM.
In the case of “GGCUAGAACUAGUGGAUCCCCCGGCGCCCGGCGGCUCGAGCCCGGGUAAGCGUAAAUAGUCUGCAUGCCGCCGGGCGCCAUGCCUGCAGGUCGACUCUAGAAAACAUG”, the binding signal in the experiment with PUM1 PUF domain R8-HWV was 4.26 log2 enrichment (interaction score).
As to “GGCUAGAACUAGUGGAUCCCCCGGCGCCCGGCGGCUCGAGCCCGGGUAAGUGUAAGUAGUCUGCAUGCCGCCGGGCGCCAUGCCUGCAGGUCGACUCUAGAAAACAUG”, the binding signal with PUM1 PUF domain R3-EFT was 3.92 log2 enrichment (interaction score).
Take “GGCUAGAACUAGUGGAUCCCCCGGCGCCCGGCGGCUCGAGCCCGGGUAAGUGUAAAUAGUCUGCAUGCCGCCGGGCGCCAUGCCUGCAGGUCGACUCUAGAAAACAUG”: the binding signal is 3.28 log2 enrichment (interaction score) with PUM1 PUF domain R4-EPS; 4.71 log2 enrichment (interaction score) with PUM1 PUF domain R3-EFT; 4.42 log2 enrichment (interaction score) with PUM1 PUF domain R4-GHF; 2.16 log2 enrichment (interaction score) in the experiment with PUM1 PUF domain R4-ANS; 1.5 log2 enrichment (interaction score) with PUM1 PUF domain R4-GCC; 3.05 log2 enrichment (interaction score) with PUM1 PUF domain R8-HWV.
In the case of “GGCUAGAACUAGUGGAUCCCCCGGCGCCCGGCGGCUCGAGCCCGGGUAAGUGUACAUAGUCUGCAUGCCGCCGGGCGCCAUGCCUGCAGGUCGACUCUAGAAAACAUG”, the binding signal with PUM1 PUF domain R4-ANS is 2.23 log2 enrichment (interaction score); in the experiment with PUM1 PUF domain R4-CNA, 2.26 log2 enrichment (interaction score); with PUM1 PUF domain R4-GCC, 1.75 log2 enrichment (interaction score).
“GGCUAGAACUAGUGGAUCCCCCGGCGCCCGGCGGCUCGAGCCCGGGUAAGUGUAAUUAGUCUGCAUGCCGCCGGGCGCCAUGCCUGCAGGUCGACUCUAGAAAACAUG”: the binding signal with PUM1 PUF domain R3-EFT is 2.45 log2 enrichment (interaction score).
Regarding “GGCUAGAACUAGUGGAUCCCCCGGCGCCCGGCGGCUCGAGCCCGGGUAAGUGUAAAUGGUCUGCAUGCCGCCGGGCGCCAUGCCUGCAGGUCGACUCUAGAAAACAUG”, in the experiment with PUM1 PUF domain R1-RLM, the binding signal was 1.69 log2 enrichment (interaction score).
Turning to “GGCUAGAACUAGUGGAUCCCCCGGCGCCCGGCGGCUCGAGCCCGGGUAAGUGUAUAUAGUCUGCAUGCCGCCGGGCGCCAUGCCUGCAGGUCGACUCUAGAAAACAUG”, the results for the binding signal with PUM1 PUF domain R4-ANS, with PUM1 PUF domain R4-CNA and in the experiment with PUM1 PUF domain R4-GCC were 2.51 log2 enrichment (interaction score), 1.78 log2 enrichment (interaction score) and 3.64 log2 enrichment (interaction score), respectively.

(Values after publication PMC8384837, “Expanding the binding specificity for RNA recognition by a PUF domain”.)
